Measured values published in PubChem BioAssay (EPA / NIEHS).
Inconclusive results are not listed. Calls of active or inactive are those of the source. Rule for the calls, unless noted: active = hit-call score of the fitted dose curve at least 0.9, where 1 is the maximum; inactive = score below 0.9.

Columns and labels:
[1] = ATG_PBREM_CIS: Attagene CIS-FACTORIAL HepG2 Assay for human Phenobarbital-responsive Enhancer Module (PBREM) (AID 2282955); conditions: HepG2 PBREM cis-reporter, Attagene multiplexed transcription; actives raise or lower the signal
In short: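 Multiplexed cis-reporter readout in human hepatoma HepG2 cells; PBREM-regulated transcript quantified after 24 h exposure by fluorescent RT-PCR fragment analysis. Signal changes up or down fitted relative to DMSO.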

[2] = biological target: Paired box protein Pax-6 (Homo sapiens) (UniProt P26367); assay: ATG_Pax6_CIS: Attagene CIS-FACTORIAL HepG2 Assay for human Paired Box 6 (PAX6) (AID 2282956); conditions: HepG2 CIS-FACTORIAL PAX6 reporter transcription, RNA readout; actives raise or lower the signal
In short: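 After twenty-four hours of chemical exposure, transfected HepG2 cells are harvested for RNA. Cis-promoter reporter transcripts are amplified, fluorescently labelled and sized by capillary electrophoresis, with gain and loss of signal scored against DMSO.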

[3] = ATG_PXRE_CIS: Attagene CIS-FACTORIAL HepG2 Assay for human Pregnane X Receptor Element (PXRE) (AID 2282957); conditions: HepG2 Attagene CIS-FACTORIAL PXRE reporter, mRNA; actives raise or lower the signal
In short: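 HepG2 cells transiently transfected with cis-element-driven multiplexed reporter units; after 24 h chemical exposure, reporter mRNA measured by RT-PCR, 6-FAM labelling, HpaI digestion and capillary electrophoresis. Bidirectional fitting relative to DMSO.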

[4] = ATG_PPRE_CIS: Attagene CIS-FACTORIAL HepG2 Assay for human Peroxisome Proliferator-activated Response Element (PPRE) (AID 2282958); conditions: HepG2 PPRE cis-element reporter, Attagene transcription factor profiling; actives raise or lower the signal
In short: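 DMSO served as negative control and baseline for bidirectional curve fitting. Signal came from PPRE-regulated reporter mRNA in HepG2 cells, measured 24 h post-dosing by RT-PCR, 6-FAM primer extension and capillary electrophoresis.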

[5] = ATG_Sox_CIS: Attagene CIS-FACTORIAL HepG2 Assay for human SRY-box transcription factor (SOX) (AID 2282960); conditions: HepG2 Attagene cis-factorial SOX reporter, mRNA; actives raise or lower the signal
In short: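 Fluorescence-labelled cDNA fragments from reporter transcripts, sized by CE, give the signal. Cells: HepG2, transiently transfected with cis-regulated reporter units. Exposure 24 h; DMSO negative control; bidirectional curve fitting.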

[6] = biological target: Transcription factor Sp1 (Homo sapiens) (UniProt P08047); assay: ATG_Sp1_CIS: Attagene CIS-FACTORIAL HepG2 Assay for human Specificity Protein 1 (Sp1) (AID 2282961); conditions: HepG2 Sp1 cis-reporter transcription, actives raise or lower the signal
In short: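 Chemicals are dosed onto HepG2 cells transfected with multiple cis-promoter reporter constructs, and after 24 h reporter RNA is reverse-transcribed, PCR-amplified and resolved by capillary electrophoresis for fluorescence quantitation; activity is scored up or down against DMSO.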

[7] = ATG_SREBP_CIS: Attagene CIS-FACTORIAL HepG2 Assay for human Sterol Regulatory Element Binding (SREBP) (AID 2282962); conditions: HepG2 Attagene cis-factorial SREBP reporter, mRNA; actives raise or lower the signal
In short: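 Twenty-four hours after chemical dosing of transfected HepG2 cultures, reporter RNA was converted to cDNA, amplified, end-labelled with 6-FAM and resolved by capillary electrophoresis. Responses were fitted relative to DMSO.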

[8] = biological target: Signal transducer and activator of transcription 3 (Homo sapiens) (UniProt P40763); assay: ATG_STAT3_CIS: Attagene CIS-FACTORIAL HepG2 Assay for human Signal Transducer and Activator of Transcription 3 (STAT3) (AID 2282963); conditions: HepG2, Attagene cis-factorial STAT3 reporter transcription; actives raise or lower the signal
In short: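 HepG2 cells transiently transfected with multiple cis-element-driven reporter units report endogenous transcription factor activity. After 24 h compound exposure, reporter mRNA is measured by RT-PCR, 6-FAM labelling, HpaI digestion and capillary electrophoresis. Fitted bidirectionally versus DMSO.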

[9] = ATG_TA_CIS: Attagene CIS-FACTORIAL HepG2 Assay for human TA Basal Promoter (AID 2282964); conditions: HepG2 Attagene CIS-factorial TA basal promoter reporter; actives raise or lower the signal
In short: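 Transient MRTU transfection of HepG2 preceded 24 h compound exposure. Reporter mRNA levels were then read by RT-PCR with capillary electrophoresis, and this background-control endpoint was fitted bidirectionally to DMSO.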

[10] = ATG_TCF_b_cat_CIS: Attagene CIS-FACTORIAL HepG2 Assay for human T-Cell-Factor with beta-catenin (TCF/b-cat) (AID 2282965); conditions: HepG2 TCF/beta-catenin cis-reporter transcription, actives raise or lower the signal
In short: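 Cells of the HepG2 line carry transiently transfected reporter units whose promoters respond to endogenous factors. Twenty-four hours post-dosing, reporter mRNA induction is measured by fluorescent RT-PCR and capillary electrophoresis, with DMSO as baseline.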

[11] = ATG_TAL_CIS: Attagene CIS-FACTORIAL HepG2 Assay for human TAL Basal Promoter (AID 2282966); conditions: HepG2 Attagene cis-factorial TAL promoter reporter; actives raise or lower the signal;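 note: background control endpoint measuring basal TAL promoter reporter mRNA not a specific factor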
In short: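 HepG2 cells transiently transfected with multiplexed cis-promoter reporter units, dosed 24 h. Reporter mRNA quantified by RT-PCR, 6-FAM labelling, HpaI digestion and capillary electrophoresis; TAL basal promoter serves as background control, fitted bidirectionally versus DMSO.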

[12] = ATG_TGFb_CIS: Attagene CIS-FACTORIAL HepG2 Assay for human Transforming Growth Factor (TGF) (AID 2282967); conditions: HepG2 Attagene CIS TGFb reporter, mRNA transcription; actives raise or lower the signal
In short: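 After a 24-hour incubation with compound, transfected HepG2 cells were lysed for RNA; reporter cDNA was amplified, fluorescently end-labeled and separated by CE. DMSO served as baseline for bidirectional fits.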

[13] = ATG_VDRE_CIS: Attagene CIS-FACTORIAL HepG2 Assay for human Vitamin D Receptor Element (VDRE) (AID 2282968); conditions: HepG2 VDRE cis-reporter transcription, actives raise or lower the signal
In short: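 Transiently transfected HepG2 cells carrying cis-regulated reporter transcription units were exposed for 24 h. Reporter mRNA was measured by RT-PCR with fluorescent labelling and capillary electrophoresis, and fitted in both directions against DMSO.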

[14] = biological target: Estrogen receptor (Homo sapiens) (UniProt P03372); assay: ATG_ERa_TRANS: Attagene TRANS-FACTORIAL HepG2 Assay for human Estrogen Receptor alpha (ERa) (AID 2282970; active = hit-call score of the fitted dose curve at least 0.9, where 1 is the maximum); conditions: HepG2 Attagene TRANS ERa GAL4 reporter, mRNA
In short: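 HepG2 cells transiently transfected with multiplexed GAL4-UAS reporter units read out chimeric NR-Gal4 activity. After 24 h compound exposure, reporter mRNA was quantified by RT-PCR, 6-FAM labeling, HpaI digestion and capillary electrophoresis, relative to DMSO.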

[15] = biological target: X-box-binding protein 1 (Homo sapiens) (UniProt P17861); assay: ATG_Xbp1_CIS: Attagene CIS-FACTORIAL HepG2 Assay for human X-box Binding Protein 1 (XBP1) (AID 2282972); conditions: HepG2 XBP1 cis-element reporter, Attagene multiplex; actives raise or lower the signal
In short: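 After a 24-hour chemical exposure of HepG2 cells carrying cis-regulated reporters, reporter mRNA levels are assessed. Quantification uses RT-PCR, 6-FAM labelling and capillary electrophoresis. Gain- or loss-of-signal is fitted against DMSO.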

[16] = ATG_RORE_CIS: Attagene CIS-FACTORIAL HepG2 Assay for human RAR-related Orphan Receptor Element (RORE) (AID 2282959); conditions: HepG2 Attagene cis-factorial RORE reporter, mRNA; actives raise or lower the signal
In short: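 Transfect HepG2 with MRTUs; treat 24 h; extract RNA; RT with oligo(dT); PCR with reporter-specific primers; 6-FAM primer extension; HpaI digest 2 h at 37 C; capillary electrophoresis. Fit vs DMSO, bidirectional.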

[17] = ATG_M_19_TRANS: Attagene TRANS-FACTORIAL HepG2 Assay for M19 Transcription Factor (Internal Marker) (AID 2282974; active = hit-call score of the fitted dose curve at least 0.9, where 1 is the maximum); conditions: HepG2 Attagene TRANS-FACTORIAL M19 internal marker reporter
In short: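 Multiplexed TRANS format: HepG2 liver cells bearing transient GAL4-UAS reporter units, chemical treatment 24 h, reporter transcripts quantified by RT-PCR plus capillary electrophoresis. DMSO defines baseline.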

[18] = ATG_GAL4_TRANS: Attagene TRANS-FACTORIAL HepG2 Assay for GAL4 (Internal Marker) (AID 2282976; active = hit-call score of the fitted dose curve at least 0.9, where 1 is the maximum); conditions: HepG2 Attagene TRANS GAL4 internal marker reporter
In short: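 Background-control readout: GAL4-UAS reporter transcript in transiently transfected HepG2 cells after 24 h compound exposure. Measured by RT-PCR, 6-FAM primer extension, HpaI digest and capillary electrophoresis; gain-of-signal fit versus DMSO.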

[19] = biological target: Nuclear receptor subfamily 1 group I member 3 (Homo sapiens) (UniProt Q14994); assay: ATG_CAR_TRANS: Attagene TRANS-FACTORIAL HepG2 Assay for human Constitutive Androstane Receptor (CAR) (AID 2282969; active = hit-call score of the fitted dose curve at least 0.9, where 1 is the maximum;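 note: activators raise reporter mRNA above DMSO so AC50 marks induction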); conditions: HepG2 Attagene TRANS-FACTORIAL CAR reporter
In short: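 HepG2 cells transiently transfected with GAL4-UAS reporter units; TRANS format reads activity of exogenous chimeric NR-Gal4 protein. After 24 h dosing, reporter mRNA quantified by RT-PCR, 6-FAM labelling and capillary electrophoresis; gain of signal fitted against DMSO.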

[20] = biological target: Steroid hormone receptor ERR1 (Homo sapiens) (UniProt P11474); assay: ATG_ERRa_TRANS: Attagene TRANS-FACTORIAL HepG2 Assay for human Estrogen-Related Receptor alpha (ERRa) (AID 2282971; active = hit-call score of the fitted dose curve at least 0.9, where 1 is the maximum); conditions: HepG2 Attagene TRANS reporter, ERRa transactivation
In short: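 HepG2 cells transiently transfected with GAL4-UAS reporter units and chimeric NR-Gal4 constructs; after 24 hour compound incubation, reporter mRNA quantified by RT-PCR, fluorescent labelling and capillary electrophoresis, gain of signal versus DMSO.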

Measured: AC50

Estrogen receptor (Homo sapiens), sequence (P03372 whole entry, looked up, the tested form may be a part): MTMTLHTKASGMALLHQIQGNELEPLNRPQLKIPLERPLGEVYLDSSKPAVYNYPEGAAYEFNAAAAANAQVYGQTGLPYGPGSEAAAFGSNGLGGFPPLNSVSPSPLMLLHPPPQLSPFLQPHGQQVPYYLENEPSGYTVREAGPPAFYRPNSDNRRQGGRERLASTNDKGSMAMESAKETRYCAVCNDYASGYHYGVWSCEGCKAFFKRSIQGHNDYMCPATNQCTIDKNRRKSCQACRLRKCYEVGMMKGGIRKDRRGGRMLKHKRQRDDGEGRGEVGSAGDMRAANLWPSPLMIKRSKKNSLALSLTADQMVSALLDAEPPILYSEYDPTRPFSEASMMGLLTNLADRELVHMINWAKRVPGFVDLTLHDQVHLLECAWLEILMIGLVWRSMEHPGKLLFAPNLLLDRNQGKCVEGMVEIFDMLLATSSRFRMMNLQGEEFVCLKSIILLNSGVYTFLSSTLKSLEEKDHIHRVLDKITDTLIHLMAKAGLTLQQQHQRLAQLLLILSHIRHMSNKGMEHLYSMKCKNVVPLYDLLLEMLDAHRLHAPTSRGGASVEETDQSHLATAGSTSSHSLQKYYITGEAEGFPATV
Transcription factor Sp1 (Homo sapiens), sequence (P08047 whole entry, looked up): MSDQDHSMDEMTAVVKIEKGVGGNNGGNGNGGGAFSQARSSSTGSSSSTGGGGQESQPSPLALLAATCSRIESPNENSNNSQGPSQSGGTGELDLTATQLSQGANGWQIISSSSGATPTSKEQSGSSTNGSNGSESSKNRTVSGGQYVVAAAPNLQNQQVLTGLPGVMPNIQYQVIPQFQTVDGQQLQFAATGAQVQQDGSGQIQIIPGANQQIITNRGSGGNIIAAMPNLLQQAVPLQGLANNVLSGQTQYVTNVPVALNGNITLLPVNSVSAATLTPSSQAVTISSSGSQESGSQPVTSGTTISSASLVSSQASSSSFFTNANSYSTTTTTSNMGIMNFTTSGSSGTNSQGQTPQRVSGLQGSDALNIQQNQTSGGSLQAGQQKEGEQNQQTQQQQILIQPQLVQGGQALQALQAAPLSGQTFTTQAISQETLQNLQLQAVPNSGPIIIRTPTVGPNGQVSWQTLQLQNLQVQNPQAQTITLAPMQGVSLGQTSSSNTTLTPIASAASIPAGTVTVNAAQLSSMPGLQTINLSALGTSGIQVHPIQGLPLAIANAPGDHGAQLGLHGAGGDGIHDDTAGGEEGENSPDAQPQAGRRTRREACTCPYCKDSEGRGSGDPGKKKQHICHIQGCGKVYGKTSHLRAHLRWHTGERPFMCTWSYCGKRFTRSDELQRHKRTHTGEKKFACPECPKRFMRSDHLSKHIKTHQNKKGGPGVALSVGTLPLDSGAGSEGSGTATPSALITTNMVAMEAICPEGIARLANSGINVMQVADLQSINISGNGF
X-box-binding protein 1 (Homo sapiens), sequence (P17861 whole entry, looked up): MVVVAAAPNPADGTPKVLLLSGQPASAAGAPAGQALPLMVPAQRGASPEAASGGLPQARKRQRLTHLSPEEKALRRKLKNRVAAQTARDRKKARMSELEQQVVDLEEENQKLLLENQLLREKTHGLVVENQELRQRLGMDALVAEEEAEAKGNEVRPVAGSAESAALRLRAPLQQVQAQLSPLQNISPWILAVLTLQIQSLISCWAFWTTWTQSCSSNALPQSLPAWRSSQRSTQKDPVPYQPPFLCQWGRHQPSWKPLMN
Signal transducer and activator of transcription 3 (Homo sapiens), sequence (P40763 whole entry, looked up): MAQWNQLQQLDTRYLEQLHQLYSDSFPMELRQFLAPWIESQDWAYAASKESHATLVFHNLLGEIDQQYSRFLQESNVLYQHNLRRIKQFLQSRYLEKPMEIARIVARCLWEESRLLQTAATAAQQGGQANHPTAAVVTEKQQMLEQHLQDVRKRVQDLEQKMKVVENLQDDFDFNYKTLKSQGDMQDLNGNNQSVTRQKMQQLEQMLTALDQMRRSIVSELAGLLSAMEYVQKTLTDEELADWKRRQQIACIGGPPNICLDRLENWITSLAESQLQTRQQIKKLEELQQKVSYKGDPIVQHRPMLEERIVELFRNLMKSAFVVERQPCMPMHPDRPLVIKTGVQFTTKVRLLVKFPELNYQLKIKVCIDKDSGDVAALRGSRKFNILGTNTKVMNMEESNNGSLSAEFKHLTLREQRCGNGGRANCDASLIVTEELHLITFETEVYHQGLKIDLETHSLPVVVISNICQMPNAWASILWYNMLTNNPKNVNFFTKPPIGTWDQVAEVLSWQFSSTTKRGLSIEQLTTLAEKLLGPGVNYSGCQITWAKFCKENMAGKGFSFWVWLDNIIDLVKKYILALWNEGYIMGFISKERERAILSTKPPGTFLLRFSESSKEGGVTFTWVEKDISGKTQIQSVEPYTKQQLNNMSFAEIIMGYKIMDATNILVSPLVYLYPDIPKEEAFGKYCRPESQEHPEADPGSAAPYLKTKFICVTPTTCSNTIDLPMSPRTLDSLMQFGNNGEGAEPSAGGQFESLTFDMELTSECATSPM
Paired box protein Pax-6 (Homo sapiens), sequence (P26367 whole entry, looked up): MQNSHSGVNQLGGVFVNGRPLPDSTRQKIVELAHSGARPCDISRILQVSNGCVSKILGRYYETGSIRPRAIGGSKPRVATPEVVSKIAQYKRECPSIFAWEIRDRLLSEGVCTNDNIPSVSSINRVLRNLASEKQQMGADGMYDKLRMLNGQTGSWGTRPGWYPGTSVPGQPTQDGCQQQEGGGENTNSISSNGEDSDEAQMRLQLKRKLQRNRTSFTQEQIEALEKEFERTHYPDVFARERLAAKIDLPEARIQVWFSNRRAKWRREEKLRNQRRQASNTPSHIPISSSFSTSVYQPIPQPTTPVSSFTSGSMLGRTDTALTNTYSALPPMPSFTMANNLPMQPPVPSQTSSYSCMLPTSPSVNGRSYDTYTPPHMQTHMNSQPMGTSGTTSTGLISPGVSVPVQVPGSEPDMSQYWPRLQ
Nuclear receptor subfamily 1 group I member 3 (Homo sapiens), sequence (Q14994 whole entry, looked up, the tested form may be a part): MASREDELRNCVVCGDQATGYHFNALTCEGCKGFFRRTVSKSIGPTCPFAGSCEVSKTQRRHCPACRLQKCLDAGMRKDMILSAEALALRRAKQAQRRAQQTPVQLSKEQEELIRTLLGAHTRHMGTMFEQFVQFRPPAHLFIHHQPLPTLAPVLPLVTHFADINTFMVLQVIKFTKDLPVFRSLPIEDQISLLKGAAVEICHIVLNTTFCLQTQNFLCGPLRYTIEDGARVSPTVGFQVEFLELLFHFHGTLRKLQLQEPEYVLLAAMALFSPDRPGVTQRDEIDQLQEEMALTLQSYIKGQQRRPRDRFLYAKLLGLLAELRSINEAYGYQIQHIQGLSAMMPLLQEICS
Steroid hormone receptor ERR1 (Homo sapiens), sequence (P11474 whole entry, looked up, the tested form may be a part): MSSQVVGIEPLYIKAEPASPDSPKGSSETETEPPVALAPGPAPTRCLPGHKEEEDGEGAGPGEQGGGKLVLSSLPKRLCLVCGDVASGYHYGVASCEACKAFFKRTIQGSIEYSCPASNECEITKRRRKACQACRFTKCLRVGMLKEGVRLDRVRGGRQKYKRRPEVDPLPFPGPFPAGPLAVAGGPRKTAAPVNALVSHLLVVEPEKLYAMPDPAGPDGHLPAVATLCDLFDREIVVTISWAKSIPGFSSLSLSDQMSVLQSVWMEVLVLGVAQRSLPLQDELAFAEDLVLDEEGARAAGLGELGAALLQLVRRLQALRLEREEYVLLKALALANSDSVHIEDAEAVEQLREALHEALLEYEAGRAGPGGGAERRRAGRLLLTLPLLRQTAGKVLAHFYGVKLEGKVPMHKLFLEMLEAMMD

CCCCCCCCCOS(=O)(=O)O
inactive: [1] | [2] | [3] | [5] | [6] | [7] | [8] | [9] | [10] | [11] | [12] | [13] | [15]
active: [4] 24 µM | [14] 20.1 µM

NC(=O)c1cccnc1
active: [3] 32.3 µM
inactive: [1] | [2] | [4] | [16] | [5] | [7] | [8] | [9] | [11] | [12] | [13] | [14] | [15] | [17] | [18]

COC(=O)c1ccc(C(=O)OC)cc1
inactive: [1] | [2] | [3] | [16] | [5] | [6] | [7] | [8] | [9] | [10] | [11] | [12] | [13] | [15] | [17] | [18]

CC=CC(=O)C1=C(C)C=CCC1(C)C
active: [3] 55.4 µM
inactive: [1] | [2] | [4] | [16] | [5] | [7] | [8] | [10] | [11] | [12] | [13] | [19] | [20] | [17] | [18]

N=C1N=C(N)c2ccccc21
inactive: [1] | [2] | [3] | [16] | [5] | [6] | [7] | [8] | [9] | [10] | [11] | [12] | [13] | [19] | [15] | [17]

CCO[Si](CC)(OCC)OCC
inactive: [1] | [2] | [16] | [5] | [6] | [7] | [8] | [9] | [11] | [13] | [15] | [18]
active: [3] 2.33 µM | [10] 173 µM | [12] 160 µM

CC(C)COC(=O)c1ccccc1O
active: [3] 44.8 µM
inactive: [1] | [2] | [16] | [5] | [6] | [7] | [8] | [9] | [10] | [11] | [12] | [13] | [19] | [14] | [15] | [17] | [18]
